Compound activity: PubChem, National Center for Advancing Translational Sciences (NCATS)
Hits are enriched below; roughly 6.6% of the tested compounds scored in any of these assays.
KB-V1 MDR tox: kills drug-selected multidrug resistant KB-V1 cells | hit rate 3.4% among 400,000 | KB-V1 MDR cells viability, CellTiter-Glo, 72 h | Potency, µM (doses to about 46.1 µM), usual class: cytotoxic; also: % is scaled to controls: 0 for no effect and ±100 for the full control effect; nearly all actives have a fitted effect of over 60% in size
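Luminescent ATP read-out (CellTiter-Glo, 10 min) measures survival of drug-selected KB-V1 MDR cells after 72 h, 37 degrees C compound exposure. Medium: phenol-red-free DMEM, 10% FBS. Values from fitted concentration-response curves.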
KB-3-1 tox: kills parental KB-3-1 adenocarcinoma cells; KB-3-1 viability, CellTiter-Glo ATP luminescence, 72 h; Potency, µM (doses to about 46.1 µM), most hits filed as cytotoxic; AID 1347075; hit rate 1.4% among 400,000; also: % is scaled to controls: 0 for no effect and ±100 for the full control effect; nearly all actives have a fitted effect of over 60% in size
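KB-3-1 cells, DMEM (no phenol red) + 10% FBS; compound by pin transfer, 72 h, 37 °C. Readout: CellTiter-Glo luminescence after 10 min. Data normalized, curve-fitted.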
HT1080 IDH1KD tx: kills HT-1080 cells with IDH1 knockdown; HT-1080 IDH1 knockdown viability, ATP luminescence, 48 h; Potency, µM (titrated, usually from 46.1 µM), for the others: at the top dose activity, negative = toxicity, most hits filed as cytotoxic; hit rate 2% among 360,000;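 also: 0% = DMSO wells and -100% = cell-free medium wells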
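CellTiter-Glo luminescence after 48 h compound exposure at 37 degrees C of IDH1-knockdown HT-1080 cells in 5% FBS RPMI. %Activity scaled between DMSO wells and cell-free media wells, with curves fitted and assigned curve classes.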
HepG2 tox: kills HepG2 cells in TGF-b inhibitor counter-screen; HepG2 CAGA-GFP viability, ATP luminescence, 18 h; Potency, µM (top dose mostly 46.1 µM), without a hit: at the top dose activity change, negative = cytotoxicity, actives largely listed as cytotoxic; hit rate 0.76% among 410,000
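HepG2 CAGA-GFP cells (1000/well, DMEM with 1% FBS) received compound, then TGF-beta at 500 pg/mL final, and were incubated 18 hours at 37 degrees C. Viability was read by CellTiter-Glo luminescence. Media-only wells were set as complete cell-killing and DMSO as no toxicity.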
HT1080-NT tox: kills 2HG-producing HT-1080-NT fibrosarcoma cells | HT-1080-NT fibrosarcoma viability, CellTiter-Glo ATP luminescence, 48 h | Potency, µM (series often up to 46.1 µM), without a hit: top-dose activity, negative = less viability, hits mostly cytotoxic | hit rate 1.6% among 360,000;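 also: NT is the 2HG producing partner of a matched IDH1 knockdown line; 0% = DMSO-treated cells and -100% = media-only wells without cells; nearly all actives have a fitted effect of over 55% in size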
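Compounds were tested in concentration-response format on HT-1080-NT cells for 48 hours at 37 degrees C. Cell viability came from CellTiter-Glo luminescence; curves were classified by r2, response magnitude and activity.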
TGFb SMAD3 inh: blocks TGF-b signaling | HepG2 CAGA-GFP TGF-b/SMAD3 reporter, GFP fluorescence, 18 h; TGF-beta stimulated, 500 pg/mL final | Potency, µM (titrated, usually from 46.1 µM), for the others: at the highest dose activity, negative = inhibition, hits mostly inhibitors | hit rate 1.2% among 410,000; also: % is scaled to controls: 0 for no effect and ±100 for the full control effect; nearly all actives have a fitted effect of over 65% in size
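Inhibition of TGF-beta-driven CAGA-GFP reporter expression in HEPG2 cells is measured by cellular GFP fluorescence after 18 h stimulation with 500 pg/mL recombinant TGF-beta in 1% FBS medium at 37 degrees C.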
Starred values were filed as active, the others as inactive. Calls follow the shape of the dose curve; as a rule, active = well fitted curve in the direction sought with a large enough effect; inconclusive = small, poorly fitted or top-dose-only effect, or another doubt; inactive = no such curve, though single readings can be large; an effect the other way counts as inactive or inconclusive. Potency is read from the fitted curve at half-maximal effect.

How did COc1ccccc1NC(=O)c1cnc(SCC(=O)N2CCOCC2)n(C)c1=O do in these assays?
KB-V1 MDR tox: inactive; KB-3-1 tox: inactive; HepG2 tox: -24%; TGFb SMAD3 inh: -19%

How did CC(=O)c1ccc(NC(=S)NC(C)CCc2ccccc2)cc1 (configuration not stated) do in these assays?
KB-V1 MDR tox: inactive; KB-3-1 tox: inactive; HT1080 IDH1KD tx: 3%; HepG2 tox: -42%; HT1080-NT tox: -4%; TGFb SMAD3 inh: 13µM*

How did COc1ccc(-c2cc(C(F)(F)F)nc(SCC(=O)NCc3cnn(C)c3C)n2)cc1OC do in these assays?
KB-V1 MDR tox: 9.2µM*; KB-3-1 tox: inconclusive; HT1080 IDH1KD tx: -7%; HepG2 tox: 19%; HT1080-NT tox: 6%; TGFb SMAD3 inh: -2%

Results for Cc1c(Br)c([N+](=O)[O-])nn1CC(=O)Nc1ccc(C(C)C)cc1 ?
KB-V1 MDR tox: inconclusive; KB-3-1 tox: inactive; HT1080 IDH1KD tx: 23µM*; HepG2 tox: -27%; HT1080-NT tox: -28%; TGFb SMAD3 inh: inconclusive

Results for Cc1ccc2nc(SCC(=O)Nc3cc([N+](=O)[O-])ccc3F)[nH]c2c1 ?
KB-V1 MDR tox: 21µM*; KB-3-1 tox: inactive; HT1080 IDH1KD tx: -8%; HepG2 tox: 27%; HT1080-NT tox: -8%; TGFb SMAD3 inh: inconclusive

Results for COc1cc(/C=C2\COC/C(=C\c3ccc(O)c(OC)c3)C2=O)ccc1O ?
KB-V1 MDR tox: inactive; KB-3-1 tox: inactive; HT1080 IDH1KD tx: inconclusive; HepG2 tox: -23%; HT1080-NT tox: inconclusive; TGFb SMAD3 inh: 6.3µM*

Results for CCOC(=O)N1CCN(CCC(=O)c2ccc(OC)cc2)CC1 ?
KB-V1 MDR tox: inactive; KB-3-1 tox: inactive; HT1080 IDH1KD tx: -8%; HepG2 tox: -100%; HT1080-NT tox: -14%; TGFb SMAD3 inh: 11µM*

How did Cc1nnc(NC(=O)Nc2cccc(Cl)c2)s1 do in these assays?
KB-V1 MDR tox: inconclusive; KB-3-1 tox: inactive; HT1080 IDH1KD tx: -16%; HepG2 tox: -16%; HT1080-NT tox: -11%; TGFb SMAD3 inh: -13%

What do the screens show for `Cc1ccc(-n2c(=O)c3cccnc3n2CC(=O)Nc2cccc(C)c2C)cc1`?
KB-V1 MDR tox: inactive; KB-3-1 tox: inactive; HepG2 tox: -31%; TGFb SMAD3 inh: -29%

What do the screens show for `COc1cccc2c1C(=O)c1c(O)c3c(c(O)c1C2=O)C[C@@](O)(C(C)=O)C[C@@H]3O[C@H]1C[C@H](N)[C@H](O)[C@H](C)O1`?
KB-V1 MDR tox: inconclusive; KB-3-1 tox: 0.013µM*; HT1080 IDH1KD tx: 0.15µM*; HepG2 tox: 11%; HT1080-NT tox: 0.073µM*; TGFb SMAD3 inh: inconclusive

How did COc1ccc(C(=O)Nc2cc([N+](=O)[O-])ccc2N2CCCC2)cc1 do in these assays?
KB-V1 MDR tox: inconclusive; KB-3-1 tox: inactive; HT1080 IDH1KD tx: -3%; HepG2 tox: -1%; HT1080-NT tox: -5%; TGFb SMAD3 inh: 0%

What do the screens show for `CCc1cnc(Nc2nc(C(N)Cc3ccc(F)cc3)cs2)nc1` (configuration not stated)?
KB-V1 MDR tox: inconclusive; KB-3-1 tox: inconclusive; HT1080 IDH1KD tx: 23µM*; HepG2 tox: -95%; HT1080-NT tox: inconclusive; TGFb SMAD3 inh: inconclusive

How did Nc1nc2cc(Cl)ccc2cc1C(=O)NCCCc1ccccc1 do in these assays?
KB-V1 MDR tox: inactive; KB-3-1 tox: inactive; HT1080 IDH1KD tx: -23%; HT1080-NT tox: inconclusive

What do the screens show for `CNC(C)C(=O)NC(C(=O)N1CCCC1C(=O)NNc1ccccc1)C(C)C` (configuration not stated)?
KB-V1 MDR tox: inactive; KB-3-1 tox: inactive; HT1080 IDH1KD tx: 2.3µM*; HepG2 tox: -39%; HT1080-NT tox: 1.3µM*; TGFb SMAD3 inh: -9%

How did COc1ccc(CNC(=O)c2cc3c(-c4ccccc4F)nn(C)c3s2)cc1 do in these assays?
KB-V1 MDR tox: inconclusive; KB-3-1 tox: inactive; HepG2 tox: -6%; TGFb SMAD3 inh: inconclusive

What do the screens show for `COc1ccc(-c2n[nH]c(C(F)(F)F)c2-c2cc3ccccc3o2)c(O)c1`?
KB-V1 MDR tox: 18µM*; KB-3-1 tox: inactive; HT1080 IDH1KD tx: inconclusive; HepG2 tox: 13µM*; HT1080-NT tox: inconclusive; TGFb SMAD3 inh: inconclusive

How did C[C@@H]1CN([C@@H](C)CO)C(=O)Cc2cc(NS(=O)(=O)c3ccccc3)ccc2O[C@H]1CN(C)Cc1ccncc1 do in these assays?
KB-V1 MDR tox: inactive; KB-3-1 tox: inactive; HT1080 IDH1KD tx: 3%; HepG2 tox: -18%; HT1080-NT tox: 1%; TGFb SMAD3 inh: inconclusive

What do the screens show for `CCn1c2ccccc2c2nnc(SCC(=O)NC(CC(C)C)C(=O)OC)nc21` (configuration not stated)?
KB-V1 MDR tox: 5.2µM*; KB-3-1 tox: inactive; HT1080 IDH1KD tx: -1%; HepG2 tox: 10%; HT1080-NT tox: 0%; TGFb SMAD3 inh: inconclusive

How did CCOc1cc(C=C(C#N)C#N)ccc1Oc1ccc([N+](=O)[O-])cn1 do in these assays?
KB-V1 MDR tox: inactive; KB-3-1 tox: inactive; HT1080 IDH1KD tx: -3%; HepG2 tox: 12%; HT1080-NT tox: 0%; TGFb SMAD3 inh: inconclusive

What do the screens show for `OC[C@@H]1CN(CCN2CCOCC2)C[C@H](n2cnc3c(Nc4ccccc4)ncnc32)O1`?
KB-V1 MDR tox: inactive; KB-3-1 tox: inactive; HT1080 IDH1KD tx: 5%; HepG2 tox: 4%; HT1080-NT tox: 19%; TGFb SMAD3 inh: 1%

How did CCc1ccc(S(=O)(=O)Nc2ccc3[nH]c(=O)sc3c2)cc1 do in these assays?
HepG2 tox: -23%; TGFb SMAD3 inh: 4%

How did COc1ccccc1CNc1nc(NCc2ccc(C(C)C)cc2)c2sccc2n1 do in these assays?
KB-V1 MDR tox: inconclusive; KB-3-1 tox: inconclusive; HT1080 IDH1KD tx: 18µM*; HepG2 tox: -101%; HT1080-NT tox: 21µM*; TGFb SMAD3 inh: inconclusive

Results for Cc1nn(Cc2ccc(Cl)cc2Cl)c(C)c1NC(=O)NC12CC3CC(CC(C3)C1)C2 ?
KB-V1 MDR tox: 15µM*; KB-3-1 tox: inconclusive; HT1080 IDH1KD tx: 18µM*; HepG2 tox: 15%; HT1080-NT tox: -14%; TGFb SMAD3 inh: 0%

What do the screens show for `N#Cc1cnn2c1nc(N1CCCCC1)c1ccccc12`?
KB-V1 MDR tox: 12µM*; KB-3-1 tox: inconclusive; HT1080 IDH1KD tx: -4%; HepG2 tox: -12%; HT1080-NT tox: -2%; TGFb SMAD3 inh: 1%

How did COCCC(=O)N1CCC(Oc2ccc(C(=O)NCCSC)cc2)CC1 do in these assays?
KB-V1 MDR tox: inactive; KB-3-1 tox: inactive; HT1080 IDH1KD tx: 19%; HepG2 tox: 3%; HT1080-NT tox: 13%; TGFb SMAD3 inh: 3%

Results for C/C(=N\N=C(/N)c1nonc1N)c1ccc2c(c1)OCO2 ?
KB-V1 MDR tox: 1.5µM*; KB-3-1 tox: 6.5µM*; HT1080 IDH1KD tx: -1%; HepG2 tox: -19%; HT1080-NT tox: -4%; TGFb SMAD3 inh: -18%
